ssDAF12 agonist – S. stercoralis DAF-12 activation, primary screen; HEK293 ssDAF-12/GRIP1 lit1-tk-luc reporter, luminescence; % of 3 µM dafachronic acid response; activation, % at 6.8 µM; 370,000 tested, 1% active; AID 652126;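 active = activation above the mean over all tested compounds plus 3 SD, cut at about 0.9% in these data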;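 note: 0% = DMSO-only wells and 100% = 3 µM delta7-dafachronic acid wells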
DAX1 inh-1 – inhibits human nuclear receptor DAX1 | HEK293 Gal4-DAX1 luciferase reporter, luminescence | inhibition, % at 6.75 µM | 340,000 tested, 0.99% active | AID 504766;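 active = inhibition above the mean over all tested compounds plus 3 SD, cut at about 4.2% in these data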;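 note: 0% = DAX1-transfected cells with DMSO and 100% = empty-vector control cells with DMSO; inhibition shows as a rise in luminescence from relieved DAX1 repression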
Target sequence (P51843 207-470 limits assumed): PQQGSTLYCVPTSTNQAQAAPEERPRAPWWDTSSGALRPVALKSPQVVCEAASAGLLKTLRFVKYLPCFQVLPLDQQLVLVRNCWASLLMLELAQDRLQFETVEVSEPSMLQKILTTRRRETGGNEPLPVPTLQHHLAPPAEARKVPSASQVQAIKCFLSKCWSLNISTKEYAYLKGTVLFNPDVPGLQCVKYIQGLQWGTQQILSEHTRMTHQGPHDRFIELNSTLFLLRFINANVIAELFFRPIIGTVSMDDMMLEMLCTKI
hgDAF-12 ag – hgDAF-12 agonism, primary luciferase screen | HEK293 GAL4-hgDAF12 UAS-luciferase reporter, agonist luminescence; normalized to butyrate control | activation, % at 6.8 µM | 370,000 tested, 1.8% active;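 active = activation above a cutoff set at the mean of all screened compounds plus 3 SD, cut at about 10% in these data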;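 note: 0% = DMSO wells and 100% = sodium butyrate wells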
DAX1 inh-2 – DAX1 (NR0B1) inhibition, primary screen | 370,000 tested, 1.1% active | HEK293T StAR-luciferase reporter, SF-1/DAX-1 repression relief | inhibition, % at 6.8 µM | AID 652010;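 active = inhibition above the mean over all tested compounds plus 3 SD, cut at about 3.6% in these data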;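 note: 0% = DAX-1 cells with DMSO and 100% = cells lacking DAX-1 with DMSO; higher inhibition means more luminescence from relief of DAX-1 repression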
SMARCA2 act – SMARCA2 function activation, primary screen | MG213 cells, MMTV-luciferase reporter, dexamethasone, overnight | activation, % at 9.1 µM | 370,000 tested, 1% active; in the data active = activation above about 7.8%;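 note: 0% = vehicle wells and 100% = reference activator wells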
hcDAF-12 act – H. contortus DAF-12 activation, primary screen; activation, % at 6.8 µM; AID 652067; 370,000 tested, 1.4% active; HEK293 hcDAF-12 lit1-tk-luc reporter, luminescence; 0% DMSO, 100% Δ7-dafachronic acid;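 active = activation above the mean of all tested compounds plus 3 SD, cut at about 5.5% in these data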;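 note: 100% = response to 3 µM Δ7-dafachronic acid high control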
DAX1 inh confirm – confirmation of human DAX1 (NR0B1) inhibitors | 2,400 tested, 87% active | HEK293T StAR-promoter luciferase reporter, SF-1/DAX-1 repression | shares compounds with DAX1 inh-2 | inhibition, % at 6.8 µM | AID 652134;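 active = inhibition above the average of every tested compound plus 3 SD, cut at about 3.8% in these data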;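 note: 0% = DAX-1 cells with DMSO and 100% = no DAX-1 control cells with DMSO; active compounds raise luminescence by relieving repression of the StAR reporter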
Target sequence (P51843 whole entry, looked up): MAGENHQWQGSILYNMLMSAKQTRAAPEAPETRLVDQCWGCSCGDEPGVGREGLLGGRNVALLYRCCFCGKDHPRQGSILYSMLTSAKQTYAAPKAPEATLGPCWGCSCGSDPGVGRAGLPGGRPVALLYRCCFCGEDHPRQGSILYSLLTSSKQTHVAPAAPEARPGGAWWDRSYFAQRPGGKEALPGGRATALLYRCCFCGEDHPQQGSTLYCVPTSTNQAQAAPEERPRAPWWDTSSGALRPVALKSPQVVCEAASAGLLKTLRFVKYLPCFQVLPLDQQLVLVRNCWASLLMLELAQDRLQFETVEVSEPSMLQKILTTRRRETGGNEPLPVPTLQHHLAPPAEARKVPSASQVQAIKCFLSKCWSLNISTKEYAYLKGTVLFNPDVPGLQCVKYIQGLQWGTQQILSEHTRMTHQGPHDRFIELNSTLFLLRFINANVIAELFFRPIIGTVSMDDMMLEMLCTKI
SF1 AF2mut Luc – nonselective inhibitor or artifact in SF-1 mutant DAX1 counter-screen | shares compounds with DAX1 inh-2 | 2,400 tested, 78% active | HEK293 StAR-luciferase, SF-1 AF2 mutant, luminescence | inhibition, % at 6.8 µM;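 active = inhibition above the mean of all tested compounds plus 3 SD, cut at about 3% in these data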;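 note: 0% = DAX-1 transfected cells with DMSO and 100% = cells without DAX-1 with DMSO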
Active calls of the source: *. Shown are actives, neighbours in structure and some others; about 4.8% of the full set was active somewhere.

Results for CC(C)C[C@H]1COc2ccc(Cl)cc2S(=O)(=O)N1Cc1cn(Cc2ccc(C(F)(F)F)cc2)nn1 ?
ssDAF12 agonist: -1.3; hgDAF-12 ag: -0.8; DAX1 inh-2: -0.1; SMARCA2 act: -2.5; hcDAF-12 act: 0.4

What do the screens show for `COc1ccc(C2C(C(=O)NCc3ccccn3)c3ccccc3C(=O)N2C)cc1OC` (stereo not drawn)?
ssDAF12 agonist: -0.8; DAX1 inh-1: 1.0; hgDAF-12 ag: -1.4; DAX1 inh-2: -0.1; SMARCA2 act: -2.7; hcDAF-12 act: -1.2

Results for Cc1cccc(C(=O)NNC(=O)C2CCCCC2)c1O ?
ssDAF12 agonist: -1.1; DAX1 inh-1: 3.3; hgDAF-12 ag: 1.4; DAX1 inh-2: 4.6*; SMARCA2 act: -2.9; hcDAF-12 act: 0.3; DAX1 inh confirm: 1.6; SF1 AF2mut Luc: 1.1

What do the screens show for `CC(C)(C)Cc1c(-c2cccc(Cl)c2)nc2ccc(Cl)cn12`?
ssDAF12 agonist: 0.6; hgDAF-12 ag: 3.1; DAX1 inh-2: 1.1; SMARCA2 act: -0.4; hcDAF-12 act: 0.8

What do the screens show for `O=C(Nc1nc2ccc(F)cc2s1)C1=COCCO1`?
ssDAF12 agonist: 0.1; DAX1 inh-1: -3.4; hgDAF-12 ag: 2.8; DAX1 inh-2: 7.5*; SMARCA2 act: 1.7; hcDAF-12 act: 4.9; DAX1 inh confirm: 7.6*; SF1 AF2mut Luc: 3.1*

How did COC(=O)[C@@]12CCCCC3=C1N(CCC3)C(=O)[C@H]2CC(=O)NCC1CCCCC1 do in these assays?
ssDAF12 agonist: -1.4; hgDAF-12 ag: 7.8; DAX1 inh-2: -0.7; SMARCA2 act: -1.1; hcDAF-12 act: 0.8

How did CCc1ccc(NC(=O)N2CCCCCC2)cc1 do in these assays?
ssDAF12 agonist: -0.3; DAX1 inh-1: 3.6; hgDAF-12 ag: 4.0; DAX1 inh-2: 5.2*; SMARCA2 act: 3.8; hcDAF-12 act: 3.8; DAX1 inh confirm: 9.8*; SF1 AF2mut Luc: 7.0*

What do the screens show for `CCCCc1ccc(NC(=O)c2cnccn2)cc1`?
ssDAF12 agonist: 0.4; DAX1 inh-1: -1.2; hgDAF-12 ag: 11.6*; DAX1 inh-2: 8.9*; SMARCA2 act: 3.0; hcDAF-12 act: 3.6; DAX1 inh confirm: 11.1*; SF1 AF2mut Luc: 7.5*

How did Cc1csc(SCC(=O)c2cc(C)n(Cc3cccs3)c2C)n1 do in these assays?
ssDAF12 agonist: -2.3; DAX1 inh-1: -4.2; hgDAF-12 ag: -9.3; DAX1 inh-2: -3.0; SMARCA2 act: -5.8; hcDAF-12 act: -2.5

What do the screens show for `CS(=O)(=O)c1cccc(C(=O)Nc2ccc(-c3nc4ccccc4[nH]3)cc2)c1`?
ssDAF12 agonist: -0.8; DAX1 inh-1: -1.0; hgDAF-12 ag: -3.2; DAX1 inh-2: 7.2*; SMARCA2 act: 7.7; hcDAF-12 act: -2.1; DAX1 inh confirm: 6.7*; SF1 AF2mut Luc: -1.9

How did O=C(O)c1ccccc1NC(=O)C(Cc1ccccc1)N1C(=O)c2ccccc2C1=O (stereo not drawn) do in these assays?
ssDAF12 agonist: -1.5; DAX1 inh-1: -0.2; hgDAF-12 ag: 0.5; DAX1 inh-2: 0.0; SMARCA2 act: -1.5; hcDAF-12 act: 1.7

How did COc1ccc(N2C(=O)c3ccccc3NC23CCCCC3)cc1 do in these assays?
ssDAF12 agonist: 0.3; DAX1 inh-1: 0.7; hgDAF-12 ag: 12.1*; DAX1 inh-2: 4.5*; SMARCA2 act: 4.9; hcDAF-12 act: 2.8; DAX1 inh confirm: 13.0*; SF1 AF2mut Luc: 6.5*

Results for Cc1ccc(NC(=O)c2cnccn2)nc1 ?
ssDAF12 agonist: -0.8; DAX1 inh-1: 1.2; hgDAF-12 ag: 7.7; DAX1 inh-2: 4.6*; SMARCA2 act: 3.7; hcDAF-12 act: 4.6; DAX1 inh confirm: 5.0*; SF1 AF2mut Luc: 3.3*

Results for Cc1ccc(CNC(=O)Nc2ccc(Cl)cc2)cc1 ?
ssDAF12 agonist: -0.3; DAX1 inh-1: 0.9; hgDAF-12 ag: 2.9; DAX1 inh-2: 5.2*; SMARCA2 act: 1.2; hcDAF-12 act: 1.3; DAX1 inh confirm: 1.1; SF1 AF2mut Luc: 0.3

Results for Nc1cccc2cc(-c3ccccc3)oc12 ?
ssDAF12 agonist: 0.1; DAX1 inh-1: 1.5; hgDAF-12 ag: 7.0; DAX1 inh-2: 5.3*; SMARCA2 act: 5.1; hcDAF-12 act: 1.7; DAX1 inh confirm: 6.5*; SF1 AF2mut Luc: 5.6*

How did Cc1nnc(NC(=O)c2ccccc2Br)s1 do in these assays?
ssDAF12 agonist: -1.0; DAX1 inh-1: -0.5; hgDAF-12 ag: 0.8; DAX1 inh-2: 1.2; SMARCA2 act: 1.8; hcDAF-12 act: 0.0

Results for CCC(C)[C@H](NC(=O)N1CC(=O)Nc2ccccc21)C(=O)N[C@@H](C(=O)O)c1ccccc1 (stereo partly drawn) ?
ssDAF12 agonist: -1.1; DAX1 inh-1: -0.2; hgDAF-12 ag: 0.9; DAX1 inh-2: 0.0; SMARCA2 act: -0.9; hcDAF-12 act: -0.3

What do the screens show for `COC(=O)[C@H](C)N(CCc1cn(Cc2ccccc2)nn1)S(=O)(=O)c1ccccc1Br`?
ssDAF12 agonist: -2.0; hgDAF-12 ag: -3.0; DAX1 inh-2: 0.1; SMARCA2 act: -4.5; hcDAF-12 act: -2.9

Results for Cc1cc(O)c(N=Nc2ccc(C(=O)O)cc2)cc1C ?
ssDAF12 agonist: 0.1; DAX1 inh-1: 4.3*; hgDAF-12 ag: 8.3; DAX1 inh-2: 5.2*; SMARCA2 act: 1.9; hcDAF-12 act: 3.0; DAX1 inh confirm: 21.5*; SF1 AF2mut Luc: 7.7*

How did Cc1c(C(=O)OCC(=O)NCc2ccco2)oc2ccccc12 do in these assays?
ssDAF12 agonist: -1.1; DAX1 inh-1: 0.6; hgDAF-12 ag: 2.1; DAX1 inh-2: 4.5*; SMARCA2 act: -1.7; hcDAF-12 act: -1.7; DAX1 inh confirm: 1.1; SF1 AF2mut Luc: 1.0

What do the screens show for `Cc1ccc(NC(=O)c2cncc(Br)c2)nc1`?
ssDAF12 agonist: -0.6; DAX1 inh-1: 2.0; hgDAF-12 ag: 8.0; DAX1 inh-2: 4.5*; SMARCA2 act: 3.1; hcDAF-12 act: 1.6; DAX1 inh confirm: 5.8*; SF1 AF2mut Luc: 6.3*

What do the screens show for `CCCN(CCC)c1ncnc2c1cnn2-c1ccc(OC)cc1`?
ssDAF12 agonist: 0.3; DAX1 inh-1: 0.6; hgDAF-12 ag: 10.2; DAX1 inh-2: 5.3*; SMARCA2 act: -0.5; hcDAF-12 act: 4.6; DAX1 inh confirm: 14.0*; SF1 AF2mut Luc: 3.1*

Results for Cc1cc(C)n(-c2ccc(C(=O)Nc3ccccn3)cc2)n1 ?
ssDAF12 agonist: -0.1; DAX1 inh-1: -0.1; hgDAF-12 ag: 12.3*; DAX1 inh-2: 4.7*; SMARCA2 act: 1.7; hcDAF-12 act: 4.5; DAX1 inh confirm: 11.1*; SF1 AF2mut Luc: 5.4*
